# The list is not random: actives were taken first. Their share in the collection is about 1.6%.
# NALP1 yeast inh = blocks the NALP1 inflammasome reconstituted in yeast | S. cerevisiae NALP1/ASC/caspase-1 growth, X-gal OD620, 72 h | inhibition, % at 10 µM | 280,000 compounds, 0.61% hits; in the data active means inhibition mostly above about 24%, no sharp cut-off; inactive means mostly below about 32%
# Rce1 inh = inhibitors of yeast Ras-converting enzyme; yeast membranes, quenched prenylated peptide cleavage fluorescence; Q03530; calls only; 290,000 compounds, 0.27% hits;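 active means fall in fluorescence gain of 50% or more versus controls, with final raw signal at or below 3038400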;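 further: plate controls were neutral control wells for no effect and wells lacking membranes for full effect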
# NLRP3 yeast inh = NALP3 inhibition in yeast. 330,000 compounds, 0.39% hits. inhibition, % at 10 µM. Yeast reconstituted NLRP3/ASC/caspase-1, beta-gal luminescence, 24 h;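 active means inhibition of 50% or more; inactive means inhibition below 50%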;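 further: plate controls were induced DMSO wells for no effect and uninduced yeast grown without galactose for full effect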
# V-ATPase pHluor = alters yeast V-ATPase proton transport; response, % at 10 µM; 350,000 compounds, 0.37% hits; S. cerevisiae, pHLuorin cytosolic pH fluorescence; in the data active means response mostly above about 7.3%, no sharp cut-off; inactive means mostly below about 5.4%; further: actives read high
# PERK inhibitor = inhibitors of human PERK kinase. inhibition, % at 5.6 µM. 220,000 compounds, 0.17% hits. CHO PERK-DD fusion, SEAP luminescence translation reporter. Q9NZJ5;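 active means inhibition above the mean inhibition of all tested compounds plus 3 SD, set separately per screening campaign, cut at about 2.9% in these data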;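 further: PERK kinase domain activated by AP20187 dimerizer at 100 nM; 0% = DMSO with dimerizer and 100% = rapamycin at 8.4 µM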
# Target sequence (Q9NZJ5 whole entry, looked up, the tested form may be a part): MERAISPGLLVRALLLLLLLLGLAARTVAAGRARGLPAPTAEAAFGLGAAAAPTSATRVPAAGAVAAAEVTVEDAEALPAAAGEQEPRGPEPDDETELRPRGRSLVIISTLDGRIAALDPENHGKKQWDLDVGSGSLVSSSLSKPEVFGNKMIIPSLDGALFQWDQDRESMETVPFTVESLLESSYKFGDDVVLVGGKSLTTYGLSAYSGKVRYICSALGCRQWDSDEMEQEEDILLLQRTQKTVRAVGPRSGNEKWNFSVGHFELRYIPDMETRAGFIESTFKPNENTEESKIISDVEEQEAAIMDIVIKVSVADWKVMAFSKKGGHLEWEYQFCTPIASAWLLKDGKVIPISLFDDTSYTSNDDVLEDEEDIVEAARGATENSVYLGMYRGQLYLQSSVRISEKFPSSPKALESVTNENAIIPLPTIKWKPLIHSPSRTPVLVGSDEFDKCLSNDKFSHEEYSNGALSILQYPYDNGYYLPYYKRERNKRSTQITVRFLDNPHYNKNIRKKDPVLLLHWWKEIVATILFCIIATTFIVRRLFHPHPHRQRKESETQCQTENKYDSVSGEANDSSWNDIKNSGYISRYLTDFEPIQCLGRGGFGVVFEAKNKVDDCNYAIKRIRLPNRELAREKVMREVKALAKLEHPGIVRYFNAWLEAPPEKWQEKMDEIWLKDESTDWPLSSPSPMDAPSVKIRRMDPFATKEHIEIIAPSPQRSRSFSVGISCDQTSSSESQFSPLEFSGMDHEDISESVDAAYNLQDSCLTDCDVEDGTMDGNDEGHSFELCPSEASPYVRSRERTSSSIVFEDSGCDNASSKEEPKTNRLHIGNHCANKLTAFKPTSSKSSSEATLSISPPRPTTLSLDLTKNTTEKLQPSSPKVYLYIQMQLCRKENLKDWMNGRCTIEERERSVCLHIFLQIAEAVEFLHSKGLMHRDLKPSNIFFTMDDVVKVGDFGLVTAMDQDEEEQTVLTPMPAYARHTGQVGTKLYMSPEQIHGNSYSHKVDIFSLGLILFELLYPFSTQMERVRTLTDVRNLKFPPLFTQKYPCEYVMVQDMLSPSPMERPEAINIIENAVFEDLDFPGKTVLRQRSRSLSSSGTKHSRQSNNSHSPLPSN
# CR mimetic SO = lowers age-related superoxide in aged yeast cells. S. cerevisiae aged cells, superoxide DHE fluorescence; active compounds read low. superoxide response (% of plate mean), % at 10 µM. 330,000 compounds, 0.18% hits. AID 2690;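 active means superoxide response under a set limit, about three screen SD below normal, cut at about 65% in these data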;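 further: yeast aged for seven days with compound at 30 °C before DHE staining; 100% = average MFI of all compound-treated wells on the plate with controls excluded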
# An asterisk follows results filed as active; i = inactive; . = no result shown; + = active, no number.
SMILES,NALP1 yeast inh,Rce1 inh,NLRP3 yeast inh,V-ATPase pHluor,PERK inhibitor,CR mimetic SO
O=C(OCc1cn([C@@H]2C[C@H](c3ccccc3)N(Cc3cccs3)C[C@H]2O)nn1)c1ccccc1,.,.,.,2,.,.
CO[C@H]1C=CO[C@@]2(C)Oc3c(C)c(O)c4c(O)c(c5c(c4c3C2=O)NC2(CCN(CC(C)C)CC2)N=5)=NC(=O)C(C)=CC=C[C@H](C)[C@H](O)[C@@H](C)[C@@H](O)[C@@H](C)[C@H](OC(C)=O)[C@@H]1C,8,i,.,.,0,62*
O=C(c1cc2cc(F)ccc2[nH]1)N1CCN(Cc2ccc3c(c2)OCO3)CC1,19,i,8,14*,.,97
CCOC(=O)c1c(C)[nH]c(C)c1C(=O)CSc1nnc(-c2cc(OC)c(OC)c(OC)c2)o1,24,i,-2,3,3.2*,101
C/C(=N/N=C1\SCC(=O)N1c1ccccc1)c1ccc(C)cc1,60,i,14,-2,3.7*,99
O=C(OCc1ccccc1)N1CCC2CC1c1cc(-c3ccc4c(c3)OCO4)ccc12 (stereo unspecified),.,.,.,1,.,.
Nc1ccc2nc(-c3ccccc3)[nH]c2c1,2,+,18,1,3,100
Cc1cc(/C=C2/C(=N)N3C(=NC2=O)SN=C3S(C)(=O)=O)c(C)n1-c1ccccc1F,13,i,12,0,3.4*,108
Cc1noc(/C=C/c2ccccn2)c1[N+](=O)[O-],41*,i,29,0,.,104
C=CCNC(=S)Nc1cccc2ccccc12,29,i,0,-1,3.0*,87
CCOc1cc(S(=O)(=O)N(Cc2ccccc2)Cc2ccccc2)c(OCC)cc1-n1cnnn1,2,+,.,1,-1,.
C=CCn1c(=O)c2c(nc(-c3ccc(S(=O)(=O)O)cc3)n2C)n(C)c1=O,.,+,15,6,.,97
CN(C)CCCN(C(=O)/C=C/c1cccs1)c1nc2ccc(F)cc2s1,36,i,32,1,1,88
COc1cc(/C=N/Nc2nc(Nc3ccc(C)cc3)nc(-n3nc(C)cc3C)n2)cc(OC)c1OC,42*,i,-2,0,-2,109
Cc1ccc(S(=O)(=O)N(C)c2ccc(OC(C)C(=O)N(C)c3ccccc3)cc2)cc1 (stereo unspecified),.,.,16,11,.,.
C(=C\c1nc(N2CCCCCC2)c2ccccc2n1)/c1ccccc1,57*,i,27,0,0,110
O=C(COC(=O)CNC(=O)c1ccc(Cl)cc1)Nc1ccc(Cl)cn1,.,.,13,13*,.,114
COc1ccc(CCN2CC(C(=O)N(C)Cc3ccccn3)CCC2=O)cc1 (stereo unspecified),.,.,.,-2,.,.
O=C(Nc1ccnn1C1CCN(C(=O)c2cccnc2)CC1)c1cccc(F)c1,.,.,.,1,.,.
O=C(Nc1cccc(F)c1)N1CC=C(c2ccc(Cl)cc2)CC1,39*,i,17,0,-1,127
Cc1ccc(C2(COC(=O)C(C)C)CO2)c(OC(=O)C(C)C)c1 (stereo unspecified),-3,+,17,5,.,113
Nc1c(C(=O)Nc2ccccc2)sc2nc(N3CCOCC3)c3c(c12)CCCC3,.,.,.,-19,.,.
Oc1ccccc1N1CCN(c2ncccn2)CC1,22,i,47,4,0,96
CCOC(=O)c1cn(C2CC2)c2c(F)c(F)c(F)cc2c1=O,4,i,17,-1,1,97
CCc1nc2c(C#N)c(-c3ccc(Cl)cc3)ccn2n1,10,i,29,0,-1,96
SMILES,NALP1 yeast inh,Rce1 inh,NLRP3 yeast inh,V-ATPase pHluor,PERK inhibitor,CR mimetic SO
Cc1c(C=O)c(C=O)c(C)n1Cc1ccccc1,37*,i,11,2,-1,105
O=C1N=C2N(CCN3CCCCC3)c3ccccc3N2/C1=C\c1ccc([N+](=O)[O-])s1,.,.,.,7,.,.
Cc1ccc(Oc2ccc(NC(=O)c3ccco3)cc2)cc1,19,.,14,-2,0,101
CC(C)CC1C(=O)N(Cc2cn(CC3CCCCC3)nn2)CCS(=O)(=O)N1Cc1ccc(-c2ccncc2)cc1 (stereo unspecified),.,.,.,0,.,.
CCC(C)NC(=O)CSC1=Nc2ccccc2C2=NC(CC(=O)NCc3ccc(F)cc3)C(=O)N12 (stereo unspecified),-2,+,2,-1,-1,100
Cc1ccc(C(=O)OCC(=O)NCc2ccco2)cc1,41*,i,20,1,0,101
CC1CCN(C(=O)CCC(=O)Nc2ccc([N+](=O)[O-])cc2)CC1,.,.,.,2,.,.
COc1ccc(-n2c(N)c(C(=O)NCc3ccco3)c3nc4ccccc4nc32)c(OC)c1,7,+,7,-2,0,105
O=C(Cn1cnc2c(nnn2Cc2ccccc2F)c1=O)OCc1ccccc1,26*,i,-5,0,1,103
C[C@@H]1CN([C@H](C)CO)C(=O)CCCn2nncc2CO[C@H]1CN(C)Cc1cccc(C(F)(F)F)c1,.,.,.,0,.,.
C/C(=N\OC(=O)c1ccccc1F)c1nccs1,0,i,1,-3,3.4*,111
CCCc1c(O)c2ccccc2n(-c2ccccc2)c1=O,6,i,12,-3,3,102
CCCCCCCCCCn1c2c(c(=N)c3c1CCC3)CCC2,34*,i,43,2,-1,124
CCC(=O)N(c1nnc(SCC(=O)Nc2sccc2C(N)=O)s1)C1CC1,.,.,.,0,.,.
COCCN1Cc2cccc(C(=O)Nc3cc(OC)ccc3OC)c2C1=O,28*,i,15,0,0,99
CC(C)c1nc(SCC(=O)N2CCCCC2)c2c(=O)n(C)c(=O)n(C)c2n1,.,.,.,1,.,.
CSCC[C@H](N)C(=O)NC[C@H]1CC[C@H](C(=O)N[C@@H](Cc2ccccc2)C(=O)O)CC1,6,i,-3,-2,.,103
O=C(/C(=C\c1ccccc1)c1nc2ccccc2[nH]1)c1ccc(Cl)cc1,20,i,41,-1,0,95
NC(=O)c1[nH]cnc1N=NN(CCO)Cc1ccccc1,.,.,.,0,.,.
O=C1c2ccccc2CCC12OC2c1ccc([N+](=O)[O-])cc1 (stereo unspecified),.,.,.,-3,.,.
CN(CC(=O)Nc1ccc(Cl)c(Cl)c1)CC(=O)N1CCc2ccccc21,.,.,.,4,.,.
C=CCn1c(SCC(=O)c2c(N)n(C)c(=O)n(C)c2=O)nnc1-c1ccccc1F,37*,i,-4,2,1,94
CSCC[C@@H](C(=O)O)N1Cc2ccccc2C1=O,39*,i,14,-6,.,120
Cc1nc(NC(=O)c2cccc(-c3cc4ccccc4oc3=O)c2)ccc1Br,35,+,25,0,1,92
CC12CCC(/C(=C/NNc3ccc([N+](=O)[O-])cc3[N+](=O)[O-])C1=O)C2(C)C (stereo unspecified),.,.,.,3,.,.
COCCn1c(=O)[nH]c(=O)c2c1nc(-c1ccc(-c3ccc(Cl)cc3[N+](=O)[O-])o1)n2Cc1ccccc1,25,i,19,0,-1,119
CCC1CCCCN1C(=O)NC(=O)c1ccccc1 (stereo unspecified),12,+,10,-3,.,119
